Screens (PubChem BioAssay)
esBAF inh = blocks esBAF chromatin remodeling in mouse ES cells; Bmi1-luciferase knock-in reporter, 24 h; 100% = twice the neutral-well signal; reporter increase, % at 12.5 µM; 2% of 350,000 active; in the data active = activation above about 40%;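 note: 0% = median of the plate's neutral control wells and 100% = double that signal; a rise in the Bmi1 reporter signal indicates esBAF inhibition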
HSF1 inhib = HSF1 inhibition; NIH3T3-HGL HSE-luciferase, MG132-induced, luminescence 8 h; hits give low values; activity change, negative = inhibition, % at 7.5 µM (by protocol); 0.77% of 300,000 active; AID 2098;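 active = more than half of replicate wells show activity change below -50%, luminescence cut by over half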;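 note: luciferase reports HSF-1 transcriptional activity via heat shock element; 0% = median of DMSO wells and -100% = zero luminescence signal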
HSF-1 act = increases HSF-1 driven luciferase reporter signal | NIH3T3-HGL HSF-1 luciferase reporter, MG132, 8 h; 100% = twice DMSO control signal | activation, % at 9 µM | 1.7% of 300,000 active | AID 504408;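 active = mean replicate activation of at least 50% with a set share of replicates each reaching 50%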;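 note: 0% = median of the neutral control wells and 100% = twice that signal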
Vif inh = blocks HIV Vif function | 0.35% of 340,000 active | HEK293T cells, Vif self-association by quenched fluorescence, imaging, 24 h | inhibition, % at 7.49 µM | AID 602346; in the data active = inhibition above about 50%, passing the limit was not always enough
Starred values were filed as active, the others as inactive; u = inconclusive; x = not tested or not shown. In the library only some 3.4% were active in any assay of this set; here they are far more common.

SMILES | esBAF inh | HSF1 inhib | HSF-1 act | Vif inh
O=C(NCc1ccc(-c2nc3ccccc3s2)cc1)c1ccco1 | x | 13 | 45 | -3
COC(=O)c1cn(CCOc2ccc(C)cc2)c2ccccc12 | -9 | 45 | 100* | 1
Nc1cc(-c2ccc(Cl)cc2)nn1-c1ccccc1 | 58* | 4 | 12 | 1
Cc1ccnc(NC(=O)c2cc3ccccc3oc2=O)c1 | x | 26 | 67* | 0
C(=NOCCc1ccccc1)c1cccnc1 | 51* | x | x | 2
COc1ccccc1S(=O)(=O)N1CC[C@H]2[C@@H](CO)N(C)c3ccc(-c4ccc(C#N)cc4)cc3[C@H]21 | -6 | x | x | x
Fc1ccccc1CNc1ccc(Cl)c(Cl)c1 | 26 | 9 | 10 | 55*
CNC[C@@H]1Oc2ccc(NC(=O)Nc3ccccc3)cc2CC(=O)N([C@H](C)CO)C[C@H]1C | 1 | x | x | x
Cc1nc2nc(C)c(CCC(=O)NC3CCCCC3)c(C)n2n1 | x | -15 | 0 | 0
Cc1cc(C)c(S(=O)(=O)Nc2ccc(N(C)C)cc2)c(C)c1-n1cnnn1 | -5 | -65* | -70 | 5
CN(CC(=O)Nc1cccc(F)c1)C(=O)c1sc2ccccc2c1Cl | 62* | x | x | 14
Cc1ccc(CC(=O)O/N=C(\N)c2ccccn2)cc1 | 15 | 17 | 45 | -5
CCCCn1c(SCC(=O)Nc2nnc(C(C)C)s2)nc2c1c(=O)n(C)c(=O)n2C | -20 | 2 | 2 | 52*
COC(=O)c1sccc1NC(=O)Nc1cccc(C)c1 | 95* | 9 | 25 | 6
O=C(Nc1ccc(F)c(F)c1)c1ccc2c(c1)OCO2 | 58* | 13 | 34 | -1
Cc1ccc2cc(CN(CC3CCCO3)S(=O)(=O)c3ccc4c(c3)OCCO4)c(=O)[nH]c2c1C (configuration not stated) | 11 | 3 | -1 | -8
CCC(=O)Nc1ccc2c(c1)OC[C@@H](C)N(C(=O)C1CCC1)C[C@@H](C)[C@H](OC)CN(C)C2=O | 5 | x | x | x
O=C(NCC[C@@H]1CC[C@@H](NC(=O)c2cccnc2)[C@H](CO)O1)Nc1ccc(Cl)cc1 | 21 | x | x | x
O=C(Nc1sc2c(c1C(=O)O)CCC2)c1cccs1 | 46* | -3 | 26 | 12
Nc1cccn2c(-c3ccc(Cl)c(Cl)c3)cnc12 | x | 23 | 70* | -3
O=C(CCc1ccccc1)Nc1ccc(Cl)cn1 | 43* | 1 | 9 | u
Cc1nn(C)cc1NC(=O)C[C@H]1CC[C@@H]2[C@H](COc3ccc(NC(=O)C4CCOCC4)cc3C(=O)N2C)O1 | -6 | x | x | x
COCC(=O)N(C)C[C@H]1Oc2cc(C3=CCCCC3)ccc2S(=O)(=O)N([C@H](C)CO)C[C@H]1C | 2 | x | x | x
C[C@H](CO)N1C[C@H](C)[C@H](CN(C)C(=O)Cc2ccccc2)Oc2cc(C#CC3(O)CCCC3)ccc2S1(=O)=O | 4 | x | x | x
CC1CCCC(NC(=O)COC(=O)CCC(=O)c2cccs2)C1C (configuration not stated) | -2 | x | x | 17
SMILES | esBAF inh | HSF1 inhib | HSF-1 act | Vif inh
COc1ccc(C(=O)NCc2nnc(SCC(=O)N3CCc4ccccc43)n2CCc2ccccc2)cc1 | x | 31 | 80* | 4
C/C=C/c1cnc2c(c1)C(=O)N([C@H](C)CO)C[C@H](C)[C@H](CN(C)C(=O)C1CC1)O2 | -4 | x | x | x
COc1ccc2c(c1)CC/C2=N\OC(=O)c1ccccc1C | x | 22 | 61* | 3
Cc1c(C(=O)Nc2cccc(Cl)c2)c2ccccn2c1CCc1ccncc1 | x | -4 | 27 | x
CC(=O)Nc1ccc(NC(=O)COC(=O)c2cc(S(=O)(=O)N(C)C)ccc2N2CCCC2)cc1 | x | 1 | 7 | -15
CC(C)NC(=O)N(C)C[C@@H]1Oc2c(NC(=O)c3nc4ccccc4s3)cccc2C(=O)N([C@H](C)CO)C[C@@H]1C | 3 | x | x | x
C=CCc1ccccc1OCC(O)CN1CCN(CCN2C(=O)c3cccc4cccc(c34)C2=O)CC1 (configuration not stated) | x | 44 | 61* | 3
CCOC(=O)Cc1csc(NC(=O)c2ccc(C)o2)n1 | 15 | 4 | 6 | 6
Cc1ccc(C(=O)Nc2nnc(COCCO)s2)cc1 | 50* | x | x | -13
C[C@H](O)C#Cc1ccc2c(c1)O[C@@H](CN(C)C(=O)CN(C)C)[C@@H](C)CN([C@H](C)CO)S2(=O)=O | 0 | x | x | x
COC(=O)C(Cc1ccccc1)NC(=O)CNC(=O)c1sc2ccccc2c1Cl (configuration not stated) | -3 | -53* | -63 | 11
CC(C)OC(=O)c1sc2nc(-c3ccccc3)ccc2c1N | -46 | -67* | -71 | u
Cc1ccc(C)c(C(=O)CSc2nc(C)cc(=O)[nH]2)c1 | -1 | -1 | 2 | 0
CCOC(=O)c1sc(N/N=C/c2cccc(C)c2)nc1C | 58* | 17 | 10 | 19
CCCCCCc1cc2cc(-c3nnc(-c4ccccc4OC)o3)c(=O)oc2cc1O | -1 | 6 | 0 | 70*
CCc1ccc(NC(=O)Nc2cccc(OC)c2)cc1 | 62* | 19 | 9 | 7
CN(C)C(=O)c1nc2ccccc2s1 | 33 | -17 | -22 | 5
CC(C)CCSc1nc2ccccc2[nH]1 | x | 48 | 65* | -15
c1coc(C2Nc3ccccc3-c3nc4ccccc4n32)c1 (configuration not stated) | 46* | 10 | 27 | -7
COc1cc2oc3ccccc3c(=O)c2cc1OC | 6 | 11 | 24 | 1
CC(C)N(Cc1nc(-c2ccc(Cl)cc2)no1)C(=O)CN(C)S(=O)(=O)c1ccc(Cl)cc1 | -11 | 38 | 85* | -12
CC(CCc1ccccc1)NC(=S)NC(=O)c1ccco1 (configuration not stated) | x | 6 | 16 | -6
C[C@@H]1CN([C@@H](C)CO)C(=O)c2cccc(NS(C)(=O)=O)c2O[C@@H]1CN(C)S(=O)(=O)c1ccc(Cl)cc1 | -3 | x | x | x
O=C(NCc1ccccc1F)[C@@H]1[C@@H](CO)[C@@H]2Cn3c(cccc3=O)[C@@H]2N1C(=O)CC1CC1 | -3 | x | x | x
O=C(C[C@H]1C=C[C@@H](NC(=O)c2ccncc2)[C@H](CO)O1)NCC1CC1 | -1 | x | x | x
SMILES | esBAF inh | HSF1 inhib | HSF-1 act | Vif inh
CC(OC(=O)/C=C/c1ccc2ccccc2n1)C(=O)N(C)c1ccccc1 (configuration not stated) | 47* | x | x | -2
C=CCn1c(O)c(C2=c3ccccc3=NC2=O)c2ccccc21 | 3 | 188 | 257* | 6
C[C@@H]1CCCCO[C@@H](CN(C)C(=O)c2ccncc2)[C@H](C)CN([C@@H](C)CO)C(=O)c2cc(NS(=O)(=O)c3ccc(Cl)cc3)ccc2O1 | -2 | x | x | x
N#C/C(=C\c1ccc([N+](=O)[O-])cc1)c1ccccn1 | x | 49 | 73* | 0
C=C1CC(COc2cc(=O)oc3ccccc23)(c2ccccc2)OC1=O (configuration not stated) | x | x | x | 56*
CCCC(=O)Nc1ccc2c(c1)OC[C@@H](C)N(C(=O)c1ccncc1)C[C@@H](C)[C@@H](OC)CN(C)C2=O | -2 | x | x | x
CCCOc1ccc(-c2c(=O)n(OCC(=O)OCC)c3ccccc3[n+]2[O-])cc1 | 70* | 34 | 56* | -6
CCN(CC)C(=O)COc1coc(CN2CCN(c3ccc(F)cc3)CC2)cc1=O | 0 | -62* | -69 | -6
Cc1occc1C(=O)O/N=C(\N)c1ccc(Cl)cc1 | 64* | 23 | 58* | -4
